Assay results published in PubChem BioAssay (NCI).
This is part of a sample that, as a whole, favours compounds with a hit. Of some 83,000 tested, about 20% had one in any assay.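 The endpoint reported here, percent growth, reads 100 for growth as untreated, 0 for no net growth and -100 for all cells dead.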 A number with no mark means an inactive call. The source made the active and inactive calls. How the source made its calls: active means growth percent below 10; inactive means the rest.

Assays:
Experiment in all cases: NCI-60 one-dose screen, 48 h (100 = growth as untreated, 0 = no growth, -100 = all killed)
Details in all cases: 10 µM unless noted
NCI-H23 lung = tested on: NCI-H23 lung
NCI-H226 lung = tested on: NCI-H226 lung
NCI-H322M lung = tested on: NCI-H322M lung
HOP-62 NSCLC = tested on: HOP-62 NSCLC
NCI-H460 lung = tested on: NCI-H460 lung
HOP-92 NSCLC = tested on: HOP-92 NSCLC
NCI-H522 lung = tested on: NCI-H522 lung
A549/ATCC NSCLC = tested on: A549/ATCC NSCLC
786-0 renal = tested on: 786-0 renal
COLO 205 colon = tested on: COLO 205 colon

Compound | growth (NCI-H23 lung) | growth (NCI-H226 lung) | growth (NCI-H322M lung) | growth (HOP-62 NSCLC) | growth (NCI-H460 lung) | growth (HOP-92 NSCLC) | growth (NCI-H522 lung) | growth (A549/ATCC NSCLC) | growth (786-0 renal) | growth (COLO 205 colon)
O=S(=O)(NCCCNc1nccc(-c2[nH]c(-c3ccccc3)nc2-c2ccc(F)c(O)c2)n1)c1ccccc1 | 96.5% | 99.4% | 117% | 120% | 87.3% | 105% | 91.2% | 98.3% | 113% | 95.5%
COc1ccc(/C=N\NC(=O)c2cnn(CC(O)c3ccccc3)c2N)cc1OCc1ccc(Cl)cc1 (stereo not given) | 74.7% | 90.7% | 85% | 84.1% | 44.3% | 86% | 92.7% | 62.9% | 96.2% | 72.8%
COc1ccc(N2CCN(C3=C(Cl)C(=O)c4ncccc4C3=O)CC2)cc1 | 55.9% | 94% | 97.2% | 85.4% | 52.7% | 96.2% | -9.71% (active) | 96% | 107% | 30.5%
Cc1csc(/N=C(N)/N=C(\N)c2cccc(Br)c2)n1 | 89.1% | 88.9% | 95.6% | 85.3% | 98.1% | 69.9% | 80% | 101% | 97.3% | 95.3%
COc1ccc(Cn2cc(C#N)c(N)c2C(C)=O)cc1 | 101% | 101% | 98.8% | 104% | 104% | 87.5% | 102% | 110% | 111% | 111%
CC(C)[C@H]1c2[nH]c3ccccc3c2C[C@H]2C(=O)N(CCCCCCC(=O)NO)CC(=O)N12 | 87.6% | 102% | 88.4% | 85.7% | 78.5% | 74.9% | 42.8% | 98.7% | 97.3% | 83.8%
Cn1cc(-c2nn3cc(-c4ccncc4)nc3s2)c2cc(Br)ccc21 | 63.1% | 83.5% | 81.3% | 71.6% | 54.9% | -0.882% (active) | 79.4% | 66.4% | 84.6% | 46.5%
COc1ccc(OC)c(NC(=O)CCCCCCNC(=O)C(O)(O)C(F)(F)F)c1 | 48.6% | 78.7% | 61% | 36.8% | 39% | 28.8% | -0.794% (active) | 47.7% | 50% | 10.5%
O=C(CCCCCCNC(=O)C(O)(O)C(F)(F)F)Nc1ccc(-c2ccccc2)cc1 | 9.87% (active) | 39.4% | 28.2% | -4.5% (active) | 7.65% (active) | -13.6% (active) | -30.9% (active) | 8.66% (active) | 22.8% | -61.9% (active)
CCOC(=O)Nc1ccc2c(ccn2C(=O)c2cccc(F)c2)c1 | 41.4% | 53.5% | 61.8% | 35.2% | 14.8% | 76% | 0.367% (active) | 47.6% | 57.5% | -3.54% (active)
Cc1ccc(NC(=O)/C=C/c2ccc(OCCCOc3ccc4c(C)cc(=O)oc4c3)cc2)cc1 | 75.1% | 56.8% | 37.8% | 48.5% | 38.8% | 35.7% | 51.9% | 82.9% | 44.3% | 82.2%
Cc1nc(N)sc1-c1csc(Nc2ccc(C(F)(F)F)cc2)n1 | 34.4% | 37.4% | 61.4% | 47.3% | 25.1% | 37.3% | -56.3% (active) | 45.1% | 38.6% | 19.6%
CCCCSC1=C(Cl)CN(c2ccccc2)C1=O | 102% | 102% | 101% | 111% | 104% | 95.7% | -9.23% (active) | 104% | 108% | 125%
O=S1SC(c2ccccc2)=NN1c1cc(F)cc(F)c1 (stereo not given) | 22.9% | 45.4% | 67.9% | 48.6% | 19.6% | -25.2% (active) | 34.6% | 26% | 34.9% | 107%
OCC(Nc1ncnc2ccc(-c3cnc4cnccn34)cc12)c1ccccc1 (stereo not given) | 57.8% | 67.5% | 40% | 79.8% | 89.4% | 59.3% | 43.5% | 74.2% | 64.4% | 98.2%
O=C(NCCNc1cc(-c2cn(-c3ccccc3)nc2-c2cccc(O)c2)ccn1)Nc1cc(C(F)(F)F)cc(C(F)(F)F)c1 | 98.1% | 85% | 86.5% | 95% | 102% | 89.6% | 92.2% | 96.5% | 99% | 107%
CS(=O)(=O)c1ccc(/C(=N/N=C(N)N)c2ccc(F)cc2)cc1 | 88.3% | 91% | 119% | 95.7% | 92.7% | 94.4% | 81.2% | 80.8% | 76.9% | 88%
Cc1ccc(NC(=O)Nc2nc3ccc([N+](=O)[O-])cc3s2)cc1 | -4.55% (active) | 6.4% (active) | 4.58% (active) | -4.29% (active) | 3.09% (active) | -33% (active) | -10.6% (active) | 4.97% (active) | 8.32% (active) | 48.8%
CN(C)CCNc1ccc2ncc(C#Cc3cncc(C(=O)Nc4ccc(CN5CCN(C)CC5)c(C(F)(F)F)c4)c3)n2n1 | -62.4% (active) | 33.4% | 6.14% (active) | -37.2% (active) | 9.62% (active) | -4.93% (active) | -61.8% (active) | 29.1% | 4.34% (active) | -32.3% (active)
COc1ccccc1/C=C/C(=O)c1nnn(-c2ccc(F)cc2)c1C | 42.9% | 53.1% | 70.6% | 72.2% | 28.4% | 72.9% | 54% | 41.7% | 84.5% | 72.4%
CN1CCN(Cc2ccc(NC(=O)c3cncc(C#Cc4cnc5ccc(OCC(F)F)nn45)c3)cc2C(F)(F)F)CC1 | -51.2% (active) | -62.6% (active) | -35.4% (active) | -76.6% (active) | -85% (active) | -30.7% (active) | -75.9% (active) | -61.6% (active) | -90.3% (active) | -87.7% (active)
C#C[C@]1(O)CC[C@H]2[C@@H]3CC=C4c5sc(Nc6cccc(F)c6)nc5CC[C@]4(C)[C@H]3CC[C@@]21C | 27.8% | 43.6% | 53.7% | 33.4% | 24.3% | 61.3% | 31.7% | 32.6% | 2.62% (active) | -9.5% (active)
Oc1ccc(-c2nc3ccc(/C(=N\N=C\c4ccc(Cl)cc4)c4ccccc4)cc3[nH]2)cc1 | 94.8% | 80.7% | 93.7% | 100% | 86.4% | 118% | 74.6% | 89.2% | 66.5% | 54%
COC(=O)c1cccc(NC2=C(Cl)C(=O)C(C)=C(C)C2=O)c1 | 92.4% | 85.9% | 100% | 94.8% | 101% | 33.9% | 95.8% | 115% | 104% | 114%
CN1CCN(c2ccc(Nc3nc(NCCCNS(=O)(=O)c4ccc(Cl)cc4)c4sccc4n3)cc2)CC1 | 65% | 99.6% | 33.7% | 52.5% | 7.38% (active) | 49.4% | -65.8% (active) | 21.9% | -43.2% (active) | -38.3% (active)
CC1=C(C)C(=O)C(Nc2cccc(C(=O)OC(C)(C)C)c2)=C(Cl)C1=O | 92.4% | 91.3% | 99.5% | 103% | 99.8% | 56.4% | 81.7% | 90.4% | 96.5% | 118%
